A selection: hits, their analogues and other compounds. The true share with any hit is near 12%.
BAZ2B inh = BAZ2B (human) inhibition | Q9UIF8 | AlphaScreen BAZ2B-H3K14Ac peptide displacement | Potency, µM (highest dose often 114 µM), without a hit: at the highest dose activity change, negative = inhibition, most hits filed as inhibitors | hit rate 4.4% among 360,000 | AID 504333; also: % is scaled to controls: 0 for no effect and ±100 for the full control effect; nearly all actives have a fitted effect of over 60% in size
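BAZ2B 50 nM plus b-H3(5-23)K14Ac 50 nM, PBS pH 7.4/0.01% Tween-20, 30 min RT; compound added (max 110 uM), 30 min RT; streptavidin donor/Ni-chelate acceptor beads 10 ug/mL final, 20 min dark; AlphaScreen read.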
L3MBTL1 inh = inhibitors of human L3MBTL1 | Q9Y468 | AlphaScreen L3MBTL1–H3K9me1 peptide binding | Potency, µM (titrated, usually from 57.1 µM), for inactives: at the highest dose activity, negative = inhibition, actives largely listed as inhibitors | hit rate 0.66% among 230,000 | AID 485360; also: % is scaled to controls: 0 for no effect and ±100 for the full control effect; nearly all actives have a fitted effect of over 60% in size
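Displacement of a biotinylated histone H3(1-15) peptide monomethylated at Lys9 (75 nM) from L3MBTL1 (50 nM) was measured by AlphaScreen after a 30 min room-temperature compound incubation; cefsulodin titration served as intraplate control.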
HP1b binding inh = HP1-beta chromodomain-methylated histone interaction inhibition. hit rate 0.56% among 390,000. Potency, µM (series often up to 114 µM), without a hit: at the top dose activity change, negative = inhibition, most hits filed as inhibitors. AlphaScreen HP1-beta / biotin-H3K9me3 peptide binding. P83916; also: nearly all actives have a fitted effect of over 70% in size
Target sequence (P83916 whole entry, looked up): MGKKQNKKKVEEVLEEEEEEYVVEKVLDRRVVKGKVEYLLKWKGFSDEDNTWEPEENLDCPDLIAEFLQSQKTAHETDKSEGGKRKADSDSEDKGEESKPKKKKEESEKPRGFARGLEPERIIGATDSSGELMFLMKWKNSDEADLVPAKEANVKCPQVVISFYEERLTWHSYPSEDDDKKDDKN
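AlphaScreen: HP1-beta (50 nM) preformed 30 min with biotin-H3(1-18)K9me3 peptide (50 nM) in PBS pH 7.4, 0.01% Tween-20. Compound added for 30 min at RT, then streptavidin donor/nickel chelate acceptor beads (10 ug/mL) for 30 min.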
JMJD2A Tudor = JMJD2A Tudor domain (human) inhibition | O75164 | AlphaScreen JMJD2A-Tudor / H3K4me3 peptide binding | Potency, µM (top dose mostly 114 µM), without a hit: top-dose activity change, negative = inhibition, usual class: inhibitors | hit rate 4.4% among 390,000; also: % is scaled to controls: 0 for no effect and ±100 for the full control effect; nearly all actives have a fitted effect of over 50% in size
G9a block = blocks human histone lysine methyltransferase G9a; Q96KQ7; G9a H3K9 monomethylation, AlphaScreen, 2 h; Potency, µM (titrated, usually from 102 µM), for inactives: at the highest dose activity, negative = inhibition, actives largely listed as inhibitors; hit rate 8.8% among 350,000; also: % is scaled to controls: 0 for no effect and ±100 for the full control effect; nearly all actives have a fitted effect of over 75% in size
Target sequence (Q96KQ7 913-1193 limits assumed): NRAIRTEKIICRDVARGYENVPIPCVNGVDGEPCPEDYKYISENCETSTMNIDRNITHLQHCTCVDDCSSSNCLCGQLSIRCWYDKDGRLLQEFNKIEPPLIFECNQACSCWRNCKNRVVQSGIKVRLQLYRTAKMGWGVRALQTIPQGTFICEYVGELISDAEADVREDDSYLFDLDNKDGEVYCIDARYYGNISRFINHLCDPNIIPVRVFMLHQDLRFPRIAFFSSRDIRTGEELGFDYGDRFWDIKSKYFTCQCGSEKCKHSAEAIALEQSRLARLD
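Methyltransferase reactions run at room temperature for 2 h (20 nM enzyme, 500 nM biotin-H3K9 peptide, 20 uM SAM) after a 15 min compound preincubation; product detected by AlphaScreen beads and anti-H3K9me1 antibody.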
Sfp inh = inhibitors of Bacillus subtilis Sfp phosphopantetheinyl transferase | Potency, µM, inactives show largest response in the series, negative = inhibition, hits mostly inhibitors | Biochemical Sfp PPTase activity, qHTS | AID 1490 | Q9F4F7 | hit rate 3.5% among 310,000;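 also: the enzyme is Sfp with the accession as filed and its product quenches rhodamine fluorescence; 0% = enzyme reaction without inhibitor and -100% = no enzyme wells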
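After 15 min at room temperature with compound, 15 nM Sfp received 5 uM rhodamine-CoA plus 12.5 uM BHQ-2-ybbR (50 mM Hepes pH 7.6, 10 mM MgCl2). Rate came from the fluorescence difference over 30 min, ex 525/em 598 nm.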
* = called active by the depositor; [ ] = remark or other dose. Calls follow the shape of the dose curve; as a rule, active = well fitted curve in the direction sought with a large enough effect; inconclusive = small, poorly fitted or top-dose-only effect, or another doubt; inactive = no such curve, though single readings can be large; an effect the other way counts as inactive or inconclusive. Potency is read from the fitted curve at half-maximal effect.

Screening CCCCCSc1nnc2c(n1)OC(c1ccc(C)s1)N(C(C)=O)c1ccccc1-2 (stereo not given) returned BAZ2B inh -38%, HP1b binding inh -8%, JMJD2A Tudor inconclusive and G9a block inconclusive.
`COc1cc(OC)c2c(-c3ccccc3)cc(=O)oc2c1C(CC(=O)N1CCCC1)c1ccc(N(C)C)cc1` (stereo not given) gave HP1b binding inh inconclusive, JMJD2A Tudor 22µM* and Sfp inh -13%.
Screening COc1ccc2[nH]cc(CCNc3cc(-c4cccnc4)ncn3)c2c1 returned G9a block 8%[0.501 µM] and Sfp inh inconclusive.
For COc1ccccc1CNc1ncncc1-c1ccccc1OC the results were G9a block -25%[0.501 µM] and Sfp inh -29%.
For Cc1ccc(CNC(=O)c2cn(C3CCCC3)c(=O)c3c2c2ccccc2n3C)o1 the results were BAZ2B inh 56µM*, G9a block 11µM* and Sfp inh 1.4µM*.
CCCCC[C@H](O)/C=C/C=C\C=C\[C@@H](O)C/C=C\CCCC(=O)O was read as Sfp inh -12%.
`CCCN1C(=O)CN(C2CCCCCC2)C(=O)C1c1ccc(OCC)c(OC)c1` (stereo not given) gave BAZ2B inh -5%, HP1b binding inh 12%, JMJD2A Tudor -25% and G9a block 7%[59 µM].
COc1ccc(NC(=O)Cn2c(SCc3cccc(Cl)c3)nc3ccncc32)c(OC)c1OC was read as BAZ2B inh inconclusive, HP1b binding inh 16%, JMJD2A Tudor -20% and G9a block inconclusive.
For CC(Oc1ccccc1)C(=O)Nc1cccc(-c2cn3cccnc3n2)c1 (stereo not given) the results were BAZ2B inh 0%, HP1b binding inh 19%[57 µM], JMJD2A Tudor -13% and G9a block -2%[59 µM].
For O=C(Nc1cccc(S(=O)(=O)N2CCCCC2)c1)c1ccc(OCC2CCCO2)cc1 (stereo not given) the results were HP1b binding inh 23%, JMJD2A Tudor -13%, G9a block 56µM* and Sfp inh 17%.
`CSCCC(NC(=O)c1ccccc1Cl)C(=O)NC1CCN(Cc2ccccc2)CC1` (stereo not given) gave BAZ2B inh -38%, HP1b binding inh 0%, JMJD2A Tudor -16%, G9a block 1.6µM* and Sfp inh 1%.
Cn1cc(-c2nnnn2-c2ccc(Cl)cc2)c(C(F)(F)F)n1 was read as BAZ2B inh -3%, L3MBTL1 inh -2%, HP1b binding inh 17%, JMJD2A Tudor -27%, G9a block -33%[12.7 µM] and Sfp inh 4%.
COc1cc(/C=N/n2c(=S)[nH]nc(C)c2=O)cc([N+](=O)[O-])c1O was read as BAZ2B inh -19%, L3MBTL1 inh -11%, HP1b binding inh 37%, JMJD2A Tudor inconclusive, G9a block 11% and Sfp inh 14µM*.
For Fc1cccc(CSc2nnc3c(n2)[nH]c2ccccc23)c1 the results were BAZ2B inh -10%, HP1b binding inh 36%, JMJD2A Tudor -14%, G9a block 24%[59 µM] and Sfp inh 17%.
For COc1cccc(C(=O)NCC(c2ccc3c(c2)OCO3)N2CCN(c3ccc(F)cc3)CC2)c1 (stereo not given) the results were BAZ2B inh 0%, L3MBTL1 inh -18%, HP1b binding inh -9%, JMJD2A Tudor inconclusive and G9a block 45µM*.
Screening Cc1nc(S(=O)(=O)N2CCN(c3ccc(Cl)cc3)CC2)cn1C returned BAZ2B inh -1%, HP1b binding inh 20%[57 µM], JMJD2A Tudor -12% and G9a block -4%[59 µM].

Assay outcomes deposited in PubChem by National Center for Advancing Translational Sciences (NCATS).
